This is a sample that favours compounds with a hit; in the whole collection about 2.7% have one here.
FAS-TE inh: inhibitors of human fatty acid synthase thioesterase domain; P49327; recombinant FAS-TE, OMFH fluorogenic substrate, fluorescence endpoint; inhibition, % at 15 µM; 360,000 compounds, 0.67% hits; AID 602261;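 active = compounds whose normalised, plate-corrected inhibition of enzyme fluorescence in the single-dose primary screen is 50% or more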
PfGluPho inh: PfG6PD (Plasmodium falciparum) enzyme inhibition | AID 504690 | inhibition, % at 20 µM | PfGluPho enzyme, NADPH resazurin-diaphorase fluorescence | 350,000 compounds, 0.78% hits;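 active = inhibition reaching at least a set limit at 20 µM in the primary screen, cut at about 59% in these data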
Neddylation inh: blocks human cullin neddylation. calls only at 25 µM. P61081+Q13564. TR-FRET cullin neddylation, biochemical. 360,000 compounds, 0.58% hits; in the data active = inhibition above about 36%
proKLK7 act: proKLK7 (human) activation, primary screen; activation, % at 7 µM; 370,000 compounds, 0.9% hits; AID 652039; P49862; purified proKLK7, EDANS-DABCYL substrate fluorescence; 100% is mature enzyme control, 0% vehicle;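 active = activation above the mean of all tested compounds plus 3 SD, computed per campaign excluding outliers beyond control limits, cut at about 13% in these data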
PfGluPho conf: PfG6PD inhibition, single-dose confirmed; inhibition, % at 20 µM; shares compounds with PfGluPho inh; 2,400 compounds, 34% hits; AID 504753; recombinant PfGluPho, NADPH-diaphorase-resazurin fluorescence;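 active = inhibition of at least 50% at 20 µM in any single replicate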
Diaph ctr 10uM: diaphorase inhibition or oxidation at 10 uM NADPH | shares compounds with PfGluPho inh | diaphorase-coupled resazurin reduction, fluorescence, NADPH 10 uM | inhibition, % at 20 µM | 820 compounds, 39% hits | AID 504862;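 active = average inhibition reaching 50% or more with the compound at 20 µM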;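 note: resorufin red fluorescence formed as diaphorase reduces resazurin using NADPH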
Diaphorase 30uM: counter-screen for P. falciparum G6PD inhibitors: diaphorase inhibitors, oxidizers; shares compounds with PfGluPho inh; Diaphorase/resazurin coupled assay, resorufin fluorescence, 30 uM NADPH; inhibition, % at 20 µM; 820 compounds, 29% hits;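 active = inhibition averaging 50% or more, tested at 20 µM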
A number is an active result; . = inactive; / = no result shown.

SMILES	FAS-TE inh	PfGluPho inh	Neddylation inh	proKLK7 act	PfGluPho conf	Diaph ctr 10uM	Diaphorase 30uM
COc1ccccc1NC(=O)CSCc1ccc([N+](=O)[O-])cc1	.	.	.	.	/	/	/
COc1cc(N=c2ssnc2Cl)cc(OC)c1	.	78	.	.	65	.	.
Cc1ccc(-c2nc3cnccn3c2Nc2ccccc2)o1	.	.	/	.	/	/	/
COc1cc2c(C#N)c(N3CCCCC3)nc(N)c2c(N)n1	.	.	.	.	/	/	/
COC(=O)[C@]12C[C@H](CC(=O)NCc3cccc4ccccc34)C(=O)N(Cc3ccco3)C1=C[C@H](C1CCCC1)O[C@@H]2C	/	/	/	.	/	/	/
CCc1nc2ccc(C(=O)N(C)CCN(C)C)cn2c1N(C)Cc1cc2ccccc2s1	.	/	.	.	/	/	/
CCOc1cc(/C=N/Nc2ncnc(Cl)c2N)ccc1O	.	.	.	.	/	/	/
CCCC(=O)Nc1nc2ccc(OC)cc2s1	.	.	.	.	/	/	/
CCOc1ccc(Cl)cc1/C=N/NC(=O)c1ccccc1	.	.	.	.	/	/	/
N=c1n(CCN2CCOCC2)c2ccccc2n1CC(=O)c1ccc(Cl)c(Cl)c1	.	114	.	.	.	/	/
CCc1cc2c(=O)c(-c3nc(C)cs3)coc2cc1O	.	76	.	.	.	/	/
COc1cccc(Nc2cc(C)c3ccccc3n2)c1	.	61	/	.	.	/	/
CC1Cc2ccccc2N1CC(=O)Nc1cc(S(=O)(=O)N2CCOCC2)ccc1Cl (stereo not given)	.	.	.	.	/	/	/
Cc1nn(CCC(N)=S)c2nc(-c3cccs3)cc(C(F)(F)F)c12	.	62	.	.	.	/	/
N/C(=N\NC(=O)c1ccccc1)c1cc2ccccc2oc1=O	.	.	.	.	/	/	/
COc1cc(NCc2ccccc2)c2ncn(Cc3ccccc3)c2c1	.	66	.	.	50	.	.
COc1cc(/C=C2\SC(c3ccccc3)=NC2=O)cc(Cl)c1O	.	61	.	.	.	/	/
Cc1ccc2nc(-c3sc4nc(C)cc(C)c4c3N)[nH]c2c1	.	77	/	.	.	/	/
COc1ccc([N+](=O)[O-])cc1NC(=O)CSCc1cc(C)cc(C)c1	.	59	.	.	.	/	/
O=c1c2cc(C(F)(F)F)ccc2sn1-c1ccccc1	.	128	.	.	94	.	.
O=C1CCCC(O)=C1C(C#Cc1ccccc1)C1=C(O)CCCC1=O	.	64	.	/	.	/	/
O=S(=O)(c1cccs1)N1CN(Cc2ccco2)c2nc3ccccc3nc21	.	93	.	.	.	/	/
C=CCN(Cc1ccc2c(c1)OCO2)C(C#Cc1ccccc1)c1ccccc1C(F)(F)F (stereo not given)	/	/	/	.	/	/	/
c1ccc(Cn2ccc3ccc(-c4ccc5ccn(Cc6cccc(Oc7ccccc7)c6)c5c4)cc32)cc1	/	/	/	.	/	/	/
N#Cc1cccc(NC(=O)OC2CC3CC2[C@H]2CCCCN2C3)c1 (stereo not given in full)	/	/	/	.	/	/	/
SMILES	FAS-TE inh	PfGluPho inh	Neddylation inh	proKLK7 act	PfGluPho conf	Diaph ctr 10uM	Diaphorase 30uM
CCCCCn1nnnc1C1c2ccccc2OCC(=O)N1Cc1ccco1 (stereo not given)	/	/	/	.	/	/	/
Oc1ccc2ccccc2c1C=NC12CN3CCN(CN(C3)C1)C2	.	75	.	.	.	/	/
O=S(=O)(c1cccs1)N1CCCc2cccc(O)c21	.	93	.	.	.	/	/
COc1ccc(C(=O)NCC2CCN(C(=O)C(=O)c3cccs3)CC2)cc1	/	/	/	.	/	/	/
O=C(NC1CCCCN(Cc2cccc(F)c2)C1=O)c1cccc(F)c1 (stereo not given)	/	/	/	.	/	/	/
O=c1nc2sc3ccccc3n2c(=O)n1-c1cccc(Cl)c1	.	.	.	/	/	/	/
CN(C(=O)c1cc2n(n1)C(C(F)(F)F)CC(c1ccco1)N2)c1ccccc1 (stereo not given)	.	94	.	.	66	80	53
O=C(OC12CCCN(C1)/C(=C/c1ccc(Cl)cc1)C2)c1ccc(Cl)cc1 (stereo not given)	/	/	/	.	/	/	/
Cc1nn(-c2ccccc2)c2sc(C(=O)NC3CCCCCCC3)cc12	/	/	/	.	/	/	/
Cc1cccc(OCC(=O)NCC(=O)N/N=C/c2ccccc2)c1	.	69	.	.	50	.	.
O=C(O)c1ccc(-n2c(-c3cc(-c4ccco4)[nH]n3)n[nH]c2=S)cc1	.	59	.	.	56	.	.
COc1ccc(-c2oc3ncnc(NCCCN4CCOCC4)c3c2-c2ccc(OC)cc2)cc1	.	.	/	.	/	/	/
C/C(=N\Nc1ccc([N+](=O)[O-])cc1)c1ccc(O)cc1	.	66	.	.	.	/	/
CCOc1ccc2[nH]c(C(=O)N/N=C/c3ccc(OC)cc3)cc2c1	.	.	.	.	/	/	/
CN1CCc2cccc3c2[C@@H]1Cc1ccc(O)c(O)c1-3	.	89	.	/	86	.	.
O=C(CSc1nnc(-c2cccs2)n1Cc1ccco1)Nc1ccc(OCc2ccccc2)cc1	/	/	/	.	/	/	/
COC(=O)[C@]12C[C@H](CC(=O)NCc3cccc(C(F)(F)F)c3)C(=O)N(CCC3=CCCCC3)C1=C[C@H](C1CCCC1)O[C@@H]2C	/	/	/	.	/	/	/
COCCN(CCOC)Cc1c(O)ccc2c1O/C(=C\c1ccc(C)o1)C2=O	.	63	.	.	.	/	/
O=C(O)c1c(NC(=O)c2cccc3ccccc23)sc2c1CCC2	.	.	.	.	/	/	/
Cc1ccccc1S(=O)(=O)N1CCCc2nc(-c3ccc(Br)cc3)ccc21	/	/	/	.	/	/	/
C=C(C)/C=C1/CN(Cc2ccc3c(c2)OCO3)C(=N)N1C(=O)OCc1ccccc1	/	/	/	.	/	/	/
O=C(COC(=O)c1cc(Cl)ccc1[N+](=O)[O-])NCc1ccc(Cl)cc1Cl	.	.	.	.	/	/	/
O=C(Nc1nnc(-c2cccnc2)s1)c1cnc2ccccc2c1	/	/	/	.	/	/	/
Cc1cccc(C(=O)OCC(=O)NC(C)CCc2ccccc2)c1 (stereo not given)	.	.	.	.	/	/	/
O=C(NC1CCCC1)c1ccc2nc(-c3ccco3)c(-c3ccco3)nc2c1	.	.	.	/	/	/	/
O=C(NCCc1ccccc1)c1ccc2nc(-c3ccco3)c(-c3ccco3)nc2c1	.	60	.	/	.	/	/

Source: PubChem BioAssay (several laboratories)
